Compound activity as filed in PubChem BioAssay.
Pin1 inhibitor – blocks the human prolyl isomerase Pin1. Q13526. Pin1 FP peptide displacement, HiFluor488, 10 min. AID 504891. 390,000 compounds, 0.009% hits. Potency, µM (titrated, usually from 115 µM), without a hit: top-dose activity, negative = inhibition, usual class: inhibitors; active means well fitted inhibition curve with a large enough effect in the polarisation, with a control signal flat, not every such curve was filed as active; inconclusive means small, poorly fitted or top-dose-only effect, or effect the other way, or a change in a side signal; inactive means no such curve, though single readings can be large or run the other way; the % refers to the polarisation; further: potency means the concentration at half of the fitted maximal effect; on the % scale 0 is the no-effect control and ±100 the full control effect
Target sequence (Q13526 whole entry, looked up): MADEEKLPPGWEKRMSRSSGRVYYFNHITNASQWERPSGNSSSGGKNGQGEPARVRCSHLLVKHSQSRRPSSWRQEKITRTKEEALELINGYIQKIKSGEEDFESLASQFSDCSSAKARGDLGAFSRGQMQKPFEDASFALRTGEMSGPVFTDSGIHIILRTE
N370S GC – inhibits or activates N370S mutant glucocerebrosidase; P04062; N370S GC spleen homogenate, 4MU-glucoside fluorescence; Potency, µM (top dose mostly 59.4 µM), inactives show at the highest dose activity change, negative = inhibition, usual class: inhibitors; 330,000 compounds, 0.092% hits; AID 2101;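 further: potency means the concentration at half of the fitted maximal effect; 0% = full enzyme activity and -100% = no enzyme basal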
Akt phos inh – Akt phosphorylation inhibition; Neuro2A IGF-stimulated pAkt S473 HTRF, 20 min; active compounds read low; activity change, % for hits at 50 µM; 360,000 compounds, 0.32% hits; AID 651550; in the data active means activity change below about -80%; inconclusive means mostly about -51% to -80%; further: on the % scale 0 is the no-effect control and ±100 the full control effect
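Neuro2A cells (4,500/well, DMEM with 0.5% FBS) were treated with compound at a single 50 µM final concentration, stimulated with 6 nM IGF for 20 min at 37 °C, and lysed. Phospho-Akt Ser473 was read by HTRF as 665/615 ratio ×10^4.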
TrxR1 substrate – substrates of rat thioredoxin reductase 1; O89049; 390,000 compounds, 0.01% hits; Potency, µM (titrated, usually from 114 µM), without a hit: top-dose activity change, negative = substrate turnover; purified TrxR1 substrate turnover, NADPH consumption readout; AID 588456; further: potency means the concentration at half of the fitted maximal effect; on the % scale 0 is the no-effect control and ±100 the full control effect; nearly all actives have a fitted effect of over 50% in size
Target sequence (O89049 whole entry, looked up): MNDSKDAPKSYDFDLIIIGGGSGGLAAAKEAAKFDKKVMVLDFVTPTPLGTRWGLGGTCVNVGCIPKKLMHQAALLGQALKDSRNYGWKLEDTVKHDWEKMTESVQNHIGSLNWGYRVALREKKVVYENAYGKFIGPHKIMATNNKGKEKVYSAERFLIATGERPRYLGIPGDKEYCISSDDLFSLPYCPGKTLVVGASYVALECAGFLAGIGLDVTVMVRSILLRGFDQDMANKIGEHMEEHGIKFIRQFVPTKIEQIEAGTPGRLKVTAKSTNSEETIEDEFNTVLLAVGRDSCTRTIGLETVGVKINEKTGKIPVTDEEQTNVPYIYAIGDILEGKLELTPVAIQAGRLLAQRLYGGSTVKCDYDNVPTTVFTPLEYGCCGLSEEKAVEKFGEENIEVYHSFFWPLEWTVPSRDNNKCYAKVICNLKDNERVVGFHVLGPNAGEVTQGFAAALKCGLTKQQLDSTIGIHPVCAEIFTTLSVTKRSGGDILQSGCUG
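Rat TrxR1, dispensed at 90 nM, was prereduced with 400 uM NADPH (final) for 5 min at ~22 deg C, then incubated with compound 15 min before 400 uM selenite. A first-read NADPH fluorescence drop versus no-compound background flagged substrates.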
AT treatment – candidate therapy for ataxia-telangiectasia | Potency, µM (top dose mostly 57.5 µM), for the others: at the top dose activation, hits mostly activators | 320,000 compounds, 0.19% hits | AID 485349 | F2112 A-T fibroblasts, KAP-1 phosphorylation AlphaLISA; neocarzinostatin DNA damage 30 min before lysis; further: potency means the concentration at half of the fitted maximal effect; % of control where 0% means no effect; nearly all actives have a fitted effect of over 45% in size
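hTERT-immortalized A-T patient fibroblasts (F2112), 500 cells/well in OPTI-MEM, 1% FBS, got compounds for 60 min, then NCS for 30 min at 37C. Lysates were then assayed for phospho-KAP-1 by AlphaLISA (anti-pKAP1 donor, anti-KAP1 acceptor beads), 6 hr at 25C.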
rTrxR1 inhibitor – inhibitors of rat thioredoxin reductase 1; Potency, µM (doses to about 114 µM), for inactives: at the top dose activity change, negative = inhibition, usual class: inhibitors; O89049; recombinant rTrxR1, NADPH fluorescence consumption, selenite substrate; 390,000 compounds, 1% hits; further: potency means the concentration at half of the fitted maximal effect; on the % scale 0 is the no-effect control and ±100 the full control effect; nearly all actives have a fitted effect of over 65% in size
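Rat TrxR1 (90 nM in the dispensed reagent) was pre-reduced with 400 uM NADPH for 5 min at room temperature, then incubated with compound for 15 min. After 400 uM selenite was added, NADPH fluorescence (Ex 340/Em 450 nm) was followed for 8 min.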
Numbers without * were called inactive; i = inactive; ? = inconclusive; nt = not tested or not shown; [ ] = dose if it differs, or a comment. In the library only some 1.4% were active in any assay of this set; here they are far more common. Unless noted, the call rests on the fitted dose curve; in most records, active means well fitted curve in the direction sought with a large enough effect; inconclusive means small, poorly fitted or top-dose-only effect, or another doubt; inactive means no such curve, though single readings can be large; an effect the other way counts as inactive or inconclusive.

SMILES	Pin1 inhibitor	N370S GC	Akt phos inh	TrxR1 substrate	AT treatment	rTrxR1 inhibitor
COc1ccc(C)cc1NC(=O)CSc1ccc(-c2ccco2)nn1	?	-12.6%	i	3.5%	11.3%	15.8µM*
CCc1nc(Nc2ccc(F)c(Cl)c2)c2c3c(sc2n1)CCCC3	-0.5%	nt	nt	1.9%	nt	-0.3%
CCOC(=O)N1CCC(NC(=O)c2cnn(-c3cccc(F)c3)c2-n2cccc2)CC1	-5.7%	nt	nt	-2.2%[57.1 µM]	nt	3.8%[57.1 µM]
Cc1ccc(C2C(C(=O)c3cc4ccccc4o3)=C(O)C(=O)N2CCN2CCOCC2)o1 (stereo not given)	-2.3%	-10.6%	i	-8.9%	-2.2%	22.4µM*
CC[N+](C)(C(=O)O)/C(=C\c1ccccc1)c1ccnc2ccccc12 (stereo not given)	nt	nt	nt	-8.1%	nt	-0.8%
CCOc1ccc2c(c1)c(=O)c(C(=O)c1ccc(CC)cc1)cn2CC(=O)Nc1cccc(Cl)c1	-1.4%	nt	nt	-4.9%	nt	12.0%
COc1ccccc1-c1cc(C(=O)Nc2c(C)nn(Cc3ccc(Cl)cc3)c2C)no1	4.7%	nt	nt	-7.1%	nt	9.3%
CCOC(=O)c1c(C)[nH]c(C)c1C(=O)COC(=O)/C=C/c1ccco1	-1.4%	nt	i	-4.6%	-6.8%	20µM*
Cc1ccc(-c2nc(S(=O)(=O)c3ccc(C)cc3)c(N3CCN(c4ccccc4)CC3)o2)cc1	-6.7%	nt	nt	8.7%	nt	29.2%
COc1cccc2cc(C(=O)C3=C(O)C(=O)N(Cc4ccco4)C3c3cccnc3)oc12 (stereo not given)	-10.0%	-7.4%	i	-15.8%	4.5%	?
O=C(Nc1nc2ccccc2[nH]1)C1CC(=O)N(c2ccc3c(c2)OCCO3)C1 (stereo not given)	1.0%	17.5%	-111.8%*	5.1%[57.1 µM]	11.0%	7.8%[57.1 µM]
COc1cccc(N2CCN(C(=O)c3ccc(CS(=O)c4cccc(Cl)c4)o3)CC2)c1 (stereo not given)	0.3%	nt	nt	1.7%	nt	-3.4%
O=c1[nH]ccc2c(S(=O)(=O)N3CCCNCC3)cccc12	nt	-8.8%	nt	nt	nt	nt
Cc1oc(-c2ccc(Cl)cc2)nc1CS(=O)CC(=O)NC1CCCCCC1 (stereo not given)	-7.6%	2.7%	i	-3.4%	-1.9%	?
Cc1ccn2c(Nc3ccc4c(c3)OCO4)c(-c3ccc(O)cc3)nc2c1	-3.1%	15.8µM*	i	65.9%	43.0%	27.0%
Cc1cc(O)c(C=O)c2c1C(=O)Oc1c(CO)c(O)c3c(c1O2)C(O)OC3=O (stereo not given)	3.16µM*	-6.5%	i	-6.9%	-2.2%	50.1µM*
O=S(=O)(c1ccccc1)N1N=C(c2cccs2)CC1c1ccc(F)cc1 (stereo not given)	12.4%	13.4%	i	-1.0%	5.2%	-9.2%
CCOc1ccc(-c2ccc(NS(=O)(=O)c3cc(C)c(C)cc3C)cc2)nn1	0.8%	nt	nt	-5.0%[57.1 µM]	nt	4.0%[57.1 µM]
O=C(/C=C/c1ccc2c(c1)OCCCO2)c1ccccc1O	1.0%	-1.4%	i	-8.6%	18.4%	?
Cc1ccc(NS(=O)(=O)c2cccc(F)c2)cc1C	2.6%	nt	nt	nt	nt	nt
CN(C)Cc1c(O)ccc2c1O/C(=C\C=C\c1ccccc1)C2=O	?	?	i	-22.5%	-6.8%	79.4µM*
O=C(O)Cc1nnc(-c2cc3ccccc3[nH]2)s1	15.5%	nt	nt	nt	nt	nt
O=S(=O)(c1ccc2nnn(O)c2c1)N1CCOCC1	2.7%	nt	i	-5.8%	3.5%	56.2µM*
CSc1nc(-c2ccc(C)cc2)[nH]c1S(=O)(=O)c1ccccc1	9.1%	?	-106.1%*	10.2%	-3.3%	6.8%
CCOC(=O)CSc1ncnc2c1sc1nc(N3CCOCC3)c3c(c12)CCCC3	-2.6%	16.9%	-84.2%*	19.8%	nt	12.3%
SMILES	Pin1 inhibitor	N370S GC	Akt phos inh	TrxR1 substrate	AT treatment	rTrxR1 inhibitor
Cc1ccc(S(=O)(=O)N2CCCCC2)cc1NC(=O)Cn1ncc(Cl)c(Cl)c1=O	?	nt	i	9.2%	-3.4%	50.1µM*
Cc1ccc(-n2ncc(Br)c(Br)c2=O)cc1	-2.3%	8.3%	i	3.1%	-8.3%	10µM*
c1ccc(Nc2nnc(SCc3cccc4ccccc34)s2)cc1	-1.0%	4.6%	-113.6%*	7.3%[57.1 µM]	nt	25.8%[57.1 µM]
O=[N+]([O-])c1ccc(N2CCCC2)c([N+](=O)[O-])c1	nt	nt	i	nt	nt	nt
Oc1ccc2c(c1)OCC1(O)Cc3cc(O)c(O)cc3C21 (stereo not given)	?	-4.8%	i	7.8%	nt	4.47µM*
COc1ccc(C2c3c(n(CCCc4ccccc4)cnc3=N)Oc3ccc4ccccc4c32)cc1OC (stereo not given)	0.2%	nt	nt	nt	nt	nt
Cc1cc(=O)oc2cc(OC(=O)c3nn(C(C)C)c(=O)c4ccccc34)ccc12	-0.8%	?	i	658.2%	-1.9%	25.1µM*
Cc1nnc(NC(=O)c2nc(S(=O)(=O)Cc3ccccc3)ncc2Cl)s1	?	1.2%	i	-1.4%	-1.0%	12.6µM*
COC(=O)C1=C(C)N(Cc2ccccc2)C(=NCc2ccco2)N[C@H]1c1ccc(Br)cc1	nt	-15.0%	nt	nt	nt	nt
CCCNC(=O)C/C(C)=N/NC(=O)C(=O)Nc1ccccn1	0.9%	-8.7%	i	1.6%	-2.6%	63.1µM*
CC(=O)Nc1ccc(NC(=O)c2nc(SCc3ccccc3F)ncc2Cl)cc1	nt	nt	nt	8.2%	nt	15.6%[0.0914 µM]
C=CCOC(=O)c1cc(-c2ccc(/C=C3\C(=O)NC(=O)C(C#N)=C3C)o2)ccc1Cl	?	-2.6%	i	-10.3%	-3.3%	?
NC(=O)/C(=N\OC(=O)c1ccco1)c1nc(-c2ccc(Br)cc2)cs1	20.5%	4.8%	i	6.6%	6.7%	7.08µM*
NC(=O)C1CCN(c2nccc(-c3ccc(Br)cc3)n2)CC1	2.0%	nt	nt	nt	nt	nt
CCOc1ccc(C2CC(=O)NC3=C2C(=O)CCC3)cc1Cl (stereo not given)	2.2%	-7.6%	-107.0%*	4.7%[57.1 µM]	2.5%	-17.5%
CN(C)C(=O)c1ccc(NC(=O)c2cc(-c3ccco3)nc3ccccc23)cc1	?	-7.9%	i	30.4%	7.2%	39.8µM*
